A short description of assay [1]: CEETOX_H295R_TESTO: CeeTox H295R High-throughput Steroidogenesis Assay for Testosterone (TESTO) (AID 2283457).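 For AC50: cells exposed to chemicals for 48 h before medium collection.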 The conditions noted are these: actives raise or lower the signal. As for the experimental part:
CEETOX_H295R is a cell-based, multiplexed-readout assay that uses H295R, a human adrenal gland cell line, with measurements taken at 48 hours after chemical dosing in a 96-well plate.CEETOX_H295R_TESTO is one of 23 assay component(s) measured or calculated from the CEETOX_H295R assay. It is designed to make measurements of hormone induction, a form of inducible reporter, as detected with […] by HPLC-MS-MS technology.Data from the assay component CEETOX_H295R_TESTO was analyzed into 1 assay endpoint. This assay endpoint, CEETOX_H295R_TESTO, was analyzed with bidirectional fitting relative to DMSO as the negative control and baseline of activity. Using a type of inducible reporter, gain or loss-of-signal activity using HPLC-MS-MS was used to understand synthesis of Testosterone in H295R cell line at 48hr of chemical exposure. To generalize the intended target to other relatable targets, this assay endpoint is annotated to the steroid hormone intended target family, where the subfamily is androgens.
Cell culture and media preparation procedures were conducted in accordance with OECD Test No. 456 guidelines, with minor modifications. H295R cells (ATCC CRL-2128) were expanded for 5 passages and frozen in batches in liquid nitrogen. Prior to the steroidogenesis assay, H295R cells were thawed and passed at least 4 times. The maximum passage was 10. Cells were maintained in a 1:1 mixture of DMEM/F12 supplemented with 5ml/L ITS+ Premix (BD Bioscience) and 12.5 ml/L Nu-Serum (BD Bioscience). After seeding cells into 96-well plates at 50-60% confluency, cells were allowed to adhere overnight. […] Test chemicals were incubated for 48 hours, then the medium was removed and split into 2 vials containing approximately 75uL each, and stored at -80 C prior to hormone analysis. For steroid quantification, media samples were shipped to OpAns, LLC (Durham, NC) on dry ice, and samples were thawed to room temperature prior to liquid-liquid extraction. Steroid hormones were extracted from media samples using methyl tertbutyl ether (MTBE). An extra derivatization with dansyl chloride was included for estrogen (estrone and estradiol) detection only. Steroid hormones were separated by HPLC, eluted using a reverse phase C18 gradient with electrospray positive ionization, followed by quantification by tandem mass spectrometry (MS/MS). Data were acquired on a MassHunter Workstation Acquisition version B03.01 (Agilent Technologies, Inc.) and processed using MassHunter Quantitative Analysis for QQQ. Accuracy was determined for each hormone analyte from 3 standards to determine upper and lower limits of quantification (ULOQ and LLOQ, respectively) using a 7-point standard curve. Precision and accuracy of the extraction and quantification methods were calculated as the percent relative standard deviation (%RSD) of the spiked standards and percent spiked standard recovered, respectively. […] Test medium was removed following chemical exposure, and cell viability was evaluated in the same wells by MTT. MTT procedures were as follows: after removal of test medium, 500 uL of 0.5 mg/ml of 3-[4,5-dimethylthiazol-2-y]2,5-diphenyltetrazoliumbromide solution was added to the cells. Following a 4-hour incubation at 37 C and 5% CO2 to allow formazan-crystal formation, the MTT solution was removed and blue formazan salt crystals were solubilized using 500uL anhydrous isopropanol with shaking for 20 minutes. Absorbance was read at 570 and 650nm using a Packard Fusion microplate reader. Background correction of absorbance units was used to determine percent change relative to controls. […] When a test chemical reduced cell viability to 20% - 70%, the test chemical was diluted 10-fold and re-evaluated, but if cell viability was <20%, then the test chemical was diluted 100-fold and re-evaluated. Test chemical dilutions were made until cell viability was >/=70%. MTT assays were also conducted for duplicates of all concentrations of chemicals tested in concentration-response studies. […]

Read-out in assay [2]: catalase (CAT), CAT (gene 847)
Nature of the assay: LTEA_HepaRG_CAT: Life Technologies and Expression Analysis (LTEA) Assay for catalase (CAT) using HepaRG (AID 2283452). The conditions noted are these: mRNA level, 48 h; actives raise or lower the signal. As for the experimental part:
(§1) LTEA_HepaRG is a cell based, multiplexed-readout assay that uses HepaRG, a human liver cell line, with measurements taken at 48 hours after chemical dosing on a 96-well plate.LTEA_HepaRG_CAT is one of 102 assay component(s) measured in the LTEA HepaRG cell culture assay. It is a marker of Oxidative Stress.Data from the assay component LTEA_HepaRG_CAT was analyzed into 1 endpoint. This assay endpoint, LTEA_HepaRG_CAT, was analyzed with bidirectional fitting relative to DMSO as the negative control and baseline of activity. Using a type of inducible reporter, measures of mRNA induction for gain or loss-of-signal activity can be used to understand regulation of transcription factor activity. To generalize the intended target to other relatable targets, this assay endpoint is annotated to the catalase intended target family, where the subfamily is oxidative stress.
A total of 1060 chemcials from the ToxCast library were tested in eight-point concentration-response experiments. Cell culture and cytotoxicity assays were conducted at Thermo Fisher Scientific's Custom Services facility (Madison, WI). […] Fluidigm's 96.96 Dynamic ArrayTM (Fluidigm, Amsterdam, the Netherlands) technology was used for gene expression analyses by quantitative reverse transcription polymerase chain reaction (qRT-PCR, performed by Quintiles/Expression Analysis, Durham, NC)89. […]

Read-out in assay [3]: flavin-containing dimethylaniline monooxygenases 3 (FMO3), FMO3 (gene 2328)
As to the kind of experiment: LTEA_HepaRG_FMO3: Life Technologies and Expression Analysis (LTEA) Assay for flavin-containing dimethylaniline monooxygenases 3 (FMO3) using HepaRG (AID 2283453). As to conditions: mRNA level, 48 h; actives raise or lower the signal. Summed up: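 Differentiated HepaRG cells in serum-free induction medium, exposed 48 h in duplicate to 8 half-log concentrations up to 100 uM in 0.5% DMSO. FMO3 mRNA by qRT-PCR, normalized to ACTB, GAPDH, POLR2A; bidirectional fit vs DMSO.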

Read-out in assay [4]: Cytochrome P450 (CYP1A1), CYP1A1 (gene 1543)
As to the kind of experiment: LTEA_HepaRG_CYP1A1: Life Technologies and Expression Analysis (LTEA) Assay for Cytochrome P450 (CYP1A1) using HepaRG (AID 2283454). The conditions noted are these: mRNA level, 48 h; actives raise or lower the signal. Summed up:
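HepaRG, 48 h post-plating switched to serum-free induction medium; 8-pt conc-response (top 100 uM, half-log, 0.5% DMSO), duplicates, 48 h. Lysis in RLT, TaqMan qRT-PCR for CYP1A1; gain or loss vs DMSO.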

Read-out in assay [5]: CFLAR gene, CFLAR (gene 8837)
As to the kind of experiment: LTEA_HepaRG_CFLAR: Life Technologies and Expression Analysis (LTEA) Assay for CFLAR gene using HepaRG (AID 2283455). As to conditions: mRNA level, 48 h; actives raise or lower the signal. Summed up:
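HepaRG cells were plated for 48 h, switched to serum-free induction medium, then exposed in duplicate for 48 h to 8 concentrations (top 100 uM, half-log steps, 0.5% DMSO). CFLAR mRNA was measured by qRT-PCR, normalized to ACTB, GAPDH and POLR2A.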

Read-out in assay [6]: Forkhead box O1 (FOXO1), FOXO1 (gene 2308)
Nature of the assay: LTEA_HepaRG_FOXO1: Life Technologies and Expression Analysis (LTEA) Assay for Forkhead box O1 (FOXO1) using HepaRG (AID 2283456). The conditions noted are these: mRNA level, 48 h; actives raise or lower the signal. Summed up:
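Differentiated human HepaRG cells in serum-free induction medium were exposed in duplicate for 48 h to eight half-log concentrations (top 100 uM, 0.5% DMSO). FOXO1 mRNA was measured by TaqMan qRT-PCR, normalised to ACTB, GAPDH and POLR2A, and fitted bidirectionally against DMSO.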

Read-out in assay [7]: growth arrest and DNA damage 45 (GADD45A), GADD45A (gene 1647)
Nature of the assay: LTEA_HepaRG_GADD45A: Life Technologies and Expression Analysis (LTEA) Assay for growth arrest and DNA damage 45 (GADD45A) using HepaRG (AID 2283458). As to conditions: mRNA level, 48 h; actives raise or lower the signal. The procedure, abridged:
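Cells plated and cultured 48 h, switched to serum-free induction medium, then dosed for 48 h (100 uM top, half-log dilutions, 0.5% DMSO). RNA was isolated and transcript measured by Fluidigm qRT-PCR.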

Read-out in assay [8]: Forkhead box O3 (FOXO3), FOXO3 (gene 2309)
Nature of the assay: LTEA_HepaRG_FOXO3: Life Technologies and Expression Analysis (LTEA) Assay for Forkhead box O3 (FOXO3) using HepaRG (AID 2283459). The conditions noted are these: mRNA level, 48 h; actives raise or lower the signal. Summed up: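 Differentiated human HepaRG cells in serum-free induction medium were exposed in duplicate for 48 h to eight half-log concentrations up to 100 uM in 0.5% DMSO. FOXO3 mRNA was quantified by qRT-PCR, normalized to ACTB, GAPDH and POLR2A, with bidirectional fitting versus DMSO.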

Read-out in assay [9]: ABC Transporter (ABCB1), ABCB1 (gene 5243)
Nature of the assay: LTEA_HepaRG_ABCB1: Life Technologies and Expression Analysis (LTEA) Assay for ABC Transporter (ABCB1) using HepaRG (AID 2283460). As to conditions: mRNA level, 48 h; actives raise or lower the signal. The procedure, abridged: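 Differentiated human HepaRG cells, plated 48 h then switched to serum-free induction medium, were exposed in duplicate to eight half-log concentrations up to 100 uM in 0.5% DMSO for 48 h. ABCB1 mRNA was measured by TaqMan qRT-PCR, normalized to ACTB/GAPDH/POLR2A.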

Read-out in assay [10]: growth arrest and DNA damage 45 (GADD45B), GADD45B (gene 4616)
As to the kind of experiment: LTEA_HepaRG_GADD45B: Life Technologies and Expression Analysis (LTEA) Assay for growth arrest and DNA damage 45 (GADD45B) using HepaRG (AID 2283461). As to conditions: mRNA level, 48 h; actives raise or lower the signal. As for the experimental part:
as §1, with “plate.LTEA_HepaRG_GADD45B” for “plate.LTEA_HepaRG_CAT”, “Cell proliferation, survival, death.Data” for “Oxidative Stress.Data”, “LTEA_HepaRG_GADD45B” for “LTEA_HepaRG_CAT”, “LTEA_HepaRG_GADD45B,” for “LTEA_HepaRG_CAT,”, “mutagenicity response” for “catalase”, “Cell proliferation, survival, death.” for “oxidative stress.”
A total of 1060 chemcials from the ToxCast library were tested in eight-point concentration-response experiments. […] Fluidigm's 96.96 Dynamic ArrayTM (Fluidigm, Amsterdam, the Netherlands) technology was used for gene expression analyses by quantitative reverse transcription polymerase chain reaction (qRT-PCR, performed by Quintiles/Expression Analysis, Durham, NC)89. […]

This note sets out measurements from PubChem BioAssay (EPA / NIEHS).

Molecules are shown by their SMILES. The source made the active and inactive calls. Rule for the calls: active = hit-call score of the fitted dose curve at least 0.9, where 1 is the maximum; inactive = score below 0.9.

On to `CC1(C)[C@H](C(=O)OCc2cccc(Oc3ccccc3)c2)[C@@H]1C=C(Cl)Cl`, for which the outcome in assay [1] was inactive.

As for `Nc1cc([N+](=O)[O-])ccc1Cl`, in assay [1], the call was inactive.

Consider `C=CC(C)(C)O`, for which the compound was classed as inactive in assay [1].

As for `O=C(O)c1ccc([N+](=O)[O-])cc1`, the call in assay [2], in [3], in assay [4], in [5], in assay [6] and in assay [7] was inactive. For the same compound, the outcome in [8], in [9] and in assay [10] was inactive.

As for `COc1cc2ncnc(Nc3cccc(Cl)c3)c2cc1OC`, the outcome in [1] was inactive.

As to `O=c1cc(-c2ccccc2)oc2cc(O)cc(O)c12`, in assay [1], the AC50 is 5610 nM (active).

`O=C(O)C[C@H](O)C[C@H](O)/C=C/c1c(C2CC2)nc2ccccc2c1-c1ccc(F)cc1`: in [1], the AC50 was 87.1 nM (active).
